Bioassay records deposited in PubChem BioAssay by National Center for Advancing Translational Sciences (NCATS).
This is a sample that favours compounds with a hit; in the whole collection about 3.2% have one here.
DNA Pol III inh = blocks replication by bacterial DNA polymerase III holoenzyme. Potency, µM (doses to about 57.1 µM). hit rate 0.25% among 71,000. AID 603. reconstituted DNA polymerase III holoenzyme replication, biochemical
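Reconstituted *E. coli* holoenzyme (0.35 nM Pol III, 1 nM beta, 154 nM SSB, 2 nM primase) was preincubated with compound for 15 min at RT. Synthesis on 1.4 nM ssM13Gori ran 35 min, then was stopped with PicoGreen/EDTA and read as dsDNA fluorescence.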
15-hLO inh = 15-hLO (ALOX15) enzyme inhibition; P16050; purified 15hLO-1, xylenol orange hydroperoxide absorbance; Potency, µM (series often up to 57.1 µM), usual class: inhibitors; hit rate 1.4% among 74,000; AID 887; note: nearly all actives have a fitted effect of over 55% in size
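Purified human 15hLO-1 (40 nM final) in 25 mM Hepes pH 7.5, 0.01% Triton X-100 was preincubated with compound 15 min at room temperature, then reacted 6 min with 50 uM arachidonic acid; hydroperoxide detected by Fe-XO, 573/405 nm absorbance ratio.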
Casp7 inh = blocks human caspase-7 allosterically or competitively; P55210; recombinant caspase-7, Ac-DEVD-AFC fluorescence rate; Potency, µM (top dose mostly 57.5 µM), most hits filed as inhibitors; hit rate 0.02% among 75,000; AID 889; active = well fitted inhibition curve with a large enough effect in the main read-out, with a control signal flat, not every such curve was filed as active; inconclusive = small, poorly fitted or top-dose-only effect, or a change in a side signal
Tau fil binding = binders of human tau filaments | recombinant tau filaments, thioflavin S fluorescence, 15 h; filaments grown with octadecylsulfate alongside compound | Potency, µM (titrated, usually from 57.1 µM) | hit rate 2% among 71,000;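 note: actives lower thioflavin S fluorescence by blocking filaments or displacing dye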
Target sequence (P10636 whole entry, looked up): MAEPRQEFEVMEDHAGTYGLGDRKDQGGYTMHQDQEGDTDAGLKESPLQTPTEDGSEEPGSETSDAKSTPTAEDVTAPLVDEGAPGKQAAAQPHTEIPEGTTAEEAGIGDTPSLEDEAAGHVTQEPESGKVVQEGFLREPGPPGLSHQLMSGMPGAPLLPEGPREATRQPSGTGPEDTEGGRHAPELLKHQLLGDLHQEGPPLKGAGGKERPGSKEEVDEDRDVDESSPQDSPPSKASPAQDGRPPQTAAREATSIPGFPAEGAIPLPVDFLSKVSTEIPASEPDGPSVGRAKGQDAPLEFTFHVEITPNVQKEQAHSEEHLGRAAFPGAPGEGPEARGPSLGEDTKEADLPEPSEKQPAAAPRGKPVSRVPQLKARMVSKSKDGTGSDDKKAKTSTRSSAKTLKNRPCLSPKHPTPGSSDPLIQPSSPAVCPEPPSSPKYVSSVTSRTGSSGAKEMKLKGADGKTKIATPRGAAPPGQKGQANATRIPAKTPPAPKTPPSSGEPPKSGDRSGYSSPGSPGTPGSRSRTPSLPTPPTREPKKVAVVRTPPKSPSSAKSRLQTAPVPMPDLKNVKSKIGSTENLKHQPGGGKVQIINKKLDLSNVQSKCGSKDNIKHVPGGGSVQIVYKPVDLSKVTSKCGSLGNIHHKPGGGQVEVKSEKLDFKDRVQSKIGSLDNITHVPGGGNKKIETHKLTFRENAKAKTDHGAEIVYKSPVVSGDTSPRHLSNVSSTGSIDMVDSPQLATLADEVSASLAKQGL
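Thioflavine S fluorescence (ex 450, em 510 nm) reports filaments formed from 1 uM human tau plus 30 uM ODS over 15 h at 37 C (10 mM HEPES pH 7.4, 100 mM NaCl, 5 mM DTT); compounds displacing dye or blocking filaments lower signal.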
Casp1 inh = blocks human caspase-1 allosterically or competitively; Caspase-1 enzyme, Ac-WEHD-AFC fluorogenic rate; hit rate 0.03% among 75,000; Potency, µM (series often up to 57.5 µM), usual class: inhibitors; P29466
A number is an active result; 0 = inactive; ? = inconclusive; - = not tested or not shown; [ ] = another dose, or the depositor's remark. Unless noted, calls come from the whole dose curve; as a rule, active = well fitted curve in the direction sought with a large enough effect; inconclusive = small, poorly fitted or top-dose-only effect, or another doubt; inactive = no such curve, though single readings can be large; an effect the other way counts as inactive or inconclusive.

SMILES | DNA Pol III inh | 15-hLO inh | Casp7 inh | Tau fil binding | Casp1 inh
CCc1cccc(NC(=O)Nc2cccs2)c1 | 0 | 13µM | 0 | ? | 0
C=CCNC(=O)C(C#N)c1nc2ccccc2nc1N1CCN(Cc2ccccc2)CC1 (stereo unspecified) | 0 | 0 | 0 | 0 | 0
CCc1ccc(CCC(=O)Nc2sc3c(c2C#N)CCCC3)o1 | 0 | 15.8µM | 0 | 0 | 0
Clc1nc(NCCc2ccccc2)c2ncn(-c3ccccc3)c2n1 | 0[11.4 µM] | - | - | 0[11.4 µM] | -
CCC1=C2CC[C@H]3C(=O)NC(=O)[C@H]3[C@H]2[C@@]2(C)C(=NCCc3c[nH]c4ccccc34)OC(=O)N2C1=O | - | - | 0 | - | 0
Cc1nc(NCc2ccccc2)c2nc(-c3ccccc3)n(C(C)CN(C)C)c2n1 (stereo unspecified) | 0 | 0 | 0 | 0 | 0
Cc1cc(C)cc([N+](=O)[O-])c1 | 0 | 0 | 0 | 0 | 0
CCOC(=O)N/N=C1/C[C@@H](O)[C@@H](O)[C@@H]2[C@@H]3C(=O)N(Cc4ccccc4)C(=O)[C@H]3CC[C@H]12 | - | 0[11.4 µM] | 0[11.5 µM] | - | 0[11.5 µM]
C1=CC2c3ccccc3NC(c3ccncc3)C2C1 (stereo unspecified) | 0 | ? | 0 | 7.9µM | ?
CCn1c(=O)c(C(=O)CN2CCCc3ccccc32)c(N)n(Cc2ccccc2)c1=O | 0 | 0 | 0 | 25.1µM | 0
CCOC(=O)c1c(C)c(C(=O)NCCOC)c(C)n1CC | 0 | 0 | 0 | 0 | 0
C=C(C)COc1ccc(-c2nc(N)ncc2-c2ccc(OC)cc2)c(O)c1 | 0 | 0 | 0 | 12.6µM | 0
Cc1ccc(S(=O)(=O)N[C@@H](CCc2ccccc2)CC(=O)C(C)(C)C)cc1 | - | 0[11.4 µM] | 0[11.5 µM] | - | 0[11.5 µM]
COCCSc1nc2sc3c(c2c(=O)n1-c1ccccc1)CCN(C)C3 | 0 | 0 | 0 | 0 | 0
c1ccc2c(c1)CCN(c1nc3ccccc3n3cnnc13)C2 | 0 | 0 | 20µM | 0 | 0
CCOC(=O)CSc1nc2cc(C)cc(C)c2cc1C#N | 0 | 0 | ? | 0 | -
N[C@@H](CSC1(c2ccc(Cl)cc2)c2ccccc2-c2ccccc21)C(=O)O | 0[11.4 µM] | 0[11.4 µM] | 0[11.5 µM] | 0[11.4 µM] | 0[11.5 µM]
CN1C(=O)CSc2ccc(NC(=O)N3CCOCC3)cc21 | 0 | ? | 0 | ? | 0
c1cncc(-c2cncnc2NC2CCNCC2)c1 | 0 | 32µM | 0 | 0 | 0
CN(C)CCCN1c2ccccc2Sc2ccc(Cl)cc21 | 0 | 0 | 0 | 5.01µM | 0
CN(C)CCNC(=O)c1ccc(-n2c(=O)c(=O)[nH]c3ccccc32)cc1 | - | 0 | 0 | - | 0
CCCCOC(=O)C(C#N)c1nc2ccccc2nc1N1CCN(Cc2ccc3c(c2)OCO3)CC1 (stereo unspecified) | 0 | 0 | 0 | 0.4µM | 0
CC(C)COC(=O)C(C#N)c1nc2ccccc2nc1N1CCN(Cc2ccc3c(c2)OCO3)CC1 (stereo unspecified) | 0 | 0 | 0 | 2µM | 0
O=C(Nc1ccc2nc(-c3ccco3)[nH]c2c1)c1ccco1 | 0 | 0 | 0 | 0 | 0
Brc1ccc2c(c1)c1nc3ccccc3nc1n2CCN1CCOCC1 | 0 | 32µM | 0 | 16µM | 0
SMILES | DNA Pol III inh | 15-hLO inh | Casp7 inh | Tau fil binding | Casp1 inh
Cc1c(N=C/C=C2\N(C)c3ccccc3C2(C)C)c(=O)n(-c2ccccc2)n1C | 0 | 0 | 0 | 1µM | 0
N#CC1=C2SCN(Cc3ccccc3)CN2C(=O)CC1c1ccc2c(c1)OCO2 (stereo unspecified) | 0 | 12.6µM | 0 | 0 | ?
CC(=O)c1cccc(NC(=O)Nc2ccc3c(c2)N(C)C(=O)CS3)c1 | 0 | ? | 0 | 16µM | 0
c1ccc2nc3c(nc2c1)c1ccccc1n3CCN1CCOCC1 | 0 | 0 | 0 | 13µM | 0
CCN(CC)C(C)CN1c2ccccc2Sc2ccccc21 (stereo unspecified) | - | 25.1µM | 0 | - | 0
COC(=O)C(C#N)c1nc2ccccc2nc1N1CCN(Cc2ccc3c(c2)OCO3)CC1 (stereo unspecified) | 0 | 0 | 0 | 13µM | 0
Cc1cccc(C)c1OC[C@@H](N)C(C)C | 0 | 0 | 0 | 0 | 0
CO[C@@H]1/C=C\O[C@]2(C)Oc3c(C)c(O)c4c(O)c(c(CN5CCN(C)CC5)c(O)c4c3C2=O)NC(=O)/C(C)=C\C=C[C@@H](C)[C@@H](O)[C@H](C)[C@@H](O)[C@H](C)[C@H](OC(C)=O)[C@@H]1C | 0[11.4 µM] | ? | 0[11.5 µM] | 0[11.4 µM] | 0[11.5 µM]
O=C(Nc1ccc(N2CCCC2)c(Cl)c1)c1ccco1 | 0[11.4 µM] | 0[11.4 µM] | 0 | 4µM | ?
Nc1nc2c(cnn2CCc2ccccc2)c2nc(-c3ccco3)nn12 | - | 20µM | 0 | - | 0
CCCc1ccc(Oc2cn[nH]c2-c2ccc(O)cc2O)cc1 | 0[11.4 µM] | 3.16µM | 0 | 0.794µM | 0
Nc1c(C(=O)Nc2ccccc2)sc2nc(-c3ccco3)ccc12 | 0 | ? | ? | 2µM | -
